Compound activity from PubChem.
The list is not random: actives were taken first. Their share in the collection is about 3.9%.
Casp1 inh: caspase-1 (human) inhibition, allosteric or competitive; P29466; Caspase-1 enzyme, Ac-WEHD-AFC fluorogenic rate; Potency, µM (doses to about 57.5 µM), actives largely listed as inhibitors; 75,000 tested, 0.03% active; AID 900
ALOX15 inhib: 15-hLO (ALOX15) enzyme inhibition; P16050; purified 15hLO-1, xylenol orange hydroperoxide absorbance; Potency, µM (top dose mostly 57.1 µM), most hits filed as inhibitors; 74,000 tested, 1.4% active; AID 887; also: nearly all actives have a fitted effect of over 55% in size
Target sequence (P16050 whole entry, looked up): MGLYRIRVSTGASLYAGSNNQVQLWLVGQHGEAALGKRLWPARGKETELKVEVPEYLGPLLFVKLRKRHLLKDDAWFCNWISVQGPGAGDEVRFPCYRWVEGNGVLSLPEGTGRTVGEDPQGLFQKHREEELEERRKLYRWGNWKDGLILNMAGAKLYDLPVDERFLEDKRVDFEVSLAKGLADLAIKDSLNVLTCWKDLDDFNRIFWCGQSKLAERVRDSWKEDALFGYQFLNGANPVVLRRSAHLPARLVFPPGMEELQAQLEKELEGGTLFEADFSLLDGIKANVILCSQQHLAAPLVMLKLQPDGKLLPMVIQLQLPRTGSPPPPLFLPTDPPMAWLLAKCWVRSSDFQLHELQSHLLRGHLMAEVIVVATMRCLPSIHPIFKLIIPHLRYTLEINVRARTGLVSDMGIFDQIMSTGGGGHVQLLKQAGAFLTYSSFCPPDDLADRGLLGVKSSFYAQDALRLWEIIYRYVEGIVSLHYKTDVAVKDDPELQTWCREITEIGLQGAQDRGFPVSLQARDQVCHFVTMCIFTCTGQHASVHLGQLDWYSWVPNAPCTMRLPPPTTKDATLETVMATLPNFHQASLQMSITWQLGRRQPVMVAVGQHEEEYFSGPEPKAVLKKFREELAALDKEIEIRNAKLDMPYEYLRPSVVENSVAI
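40 nM 15hLO-1 + cpd, 15 min RT; start w/ 50 uM AA (final), 6 min RT; stop/detect w/ 200 uM XO + 300 uM Fe(II) in 50 mM H2SO4, 30 min; A573/A405. Buffer 25 mM Hepes pH 7.5, 0.01% Triton X-100. No-enzyme wells as negative control.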
Caspase-7 inhib: caspase-7 (human) inhibition, allosteric or competitive | P55210 | Potency, µM (doses to about 57.5 µM), hits mostly inhibitors | AID 889 | 75,000 tested, 0.02% active | recombinant caspase-7, Ac-DEVD-AFC fluorescence rate; active = well fitted inhibition curve with a large enough effect in the main read-out, with a control signal flat, not every such curve was filed as active; inconclusive = small, poorly fitted or top-dose-only effect, or a change in a side signal
Tau fil binding: tau filament binding | P10636 | recombinant tau filaments, thioflavin S fluorescence, 15 h; filaments grown with octadecylsulfate alongside compound | Potency, µM (top dose mostly 57.1 µM) | 71,000 tested, 2% active;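 also: actives lower thioflavin S fluorescence by blocking filaments or displacing dye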
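Quantitative HTS: thioflavine S signal from ODS-induced tau filaments, excited at 450 nm, emission 510 nm. Conditions: 1 uM tau, 30 uM ODS, 15 h at 37 C, pH 7.4.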
ERK AVP inh: vasopressin-driven ERK pathway inhibition; Potency, µM (titrated, usually from 57.5 µM), hits mostly inhibitors; 72,000 tested, 0.99% active; AID 995; HEK293-V1b, vasopressin-stimulated pERK AlphaScreen; also: nearly all actives have a fitted effect of over 55% in size
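Overnight-seeded V1b-HEK293 cells in 1% FBS got compound, then vasopressin (25 nM final, 5 min, 37C), then lysis buffer. AlphaScreen detection of phospho-ERK; activity normalized to basal and full-stimulation controls.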
Hits are given with their value; [ ] = remark or other dose. Unless noted, calls follow the shape of the dose curve; as a rule, active = well fitted curve in the direction sought with a large enough effect; inconclusive = small, poorly fitted or top-dose-only effect, or another doubt; inactive = no such curve, though single readings can be large; an effect the other way counts as inactive or inconclusive.

For Clc1ccc2c(N3CCCC3)ccnc2c1 the results were Casp1 inh inconclusive, ALOX15 inhib 20µM, Caspase-7 inhib inactive, Tau fil binding 20µM and ERK AVP inh inactive.
Screening O=C(Cn1cnnn1)OCC(=O)c1ccc(Cl)s1 returned Casp1 inh inactive, ALOX15 inhib inactive, Caspase-7 inhib inactive, Tau fil binding 10µM and ERK AVP inh inactive.
For O=C(C1CCN(S(=O)(=O)c2cccc3cccnc23)CC1)N1CCN(c2ccc(Cl)cc2)CC1 the results were Casp1 inh inactive, ALOX15 inhib inconclusive, Caspase-7 inhib inactive, Tau fil binding inactive and ERK AVP inh 7.9µM.
Screening Cc1occc1-c1nnc(SCC(=O)c2cc3ccccc3oc2=O)o1 returned ALOX15 inhib 13µM, Caspase-7 inhib inconclusive, Tau fil binding 10µM and ERK AVP inh 16µM.
`COc1ccc(C(=O)N2c3cc4c(cc3C(C)=CC2(C)C)OCO4)cc1` gave Casp1 inh inactive, ALOX15 inhib inactive, Caspase-7 inhib inactive, Tau fil binding 16µM and ERK AVP inh inconclusive.
Screening CC1CCC2C(=O)N3C(CCC(C)[C@@H]3c3ccc(-c4ccco4)cc3)C(=O)N2C1c1cccc(N2CCCC2=O)c1 (some centres not stated) returned Casp1 inh inactive[11.5 µM], ALOX15 inhib 5µM, Caspase-7 inhib inactive[11.5 µM] and ERK AVP inh inactive[11.5 µM].
`COc1cccc([C@@H]2Oc3ccc(OC)cc3/C(=N/O[C@@H](C)c3cn([C@H]4COC[C@H]4O)nn3)[C@@H]2O)c1` gave Casp1 inh inactive[11.5 µM], ALOX15 inhib inactive[11.4 µM], Caspase-7 inhib inactive[11.5 µM] and ERK AVP inh inactive[11.5 µM].
O=C(O)CCc1ccc(-c2ccccc2)n1Cc1ccco1 was read as Casp1 inh inactive, ALOX15 inhib inactive, Caspase-7 inhib inactive, Tau fil binding inactive and ERK AVP inh inactive.
Screening O=C1CCC[C@H]2OC12[C@@H](O)CCc1ccccc1 (some centres not stated) returned Casp1 inh inactive[11.5 µM], ALOX15 inhib inactive[11.4 µM], Caspase-7 inhib inactive[11.5 µM] and ERK AVP inh inactive[11.5 µM].
`COc1cccc2c1C(=O)c1c(O)c3c(c(O)c1C2=O)C[C@](O)(C(=O)CO)C[C@@H]3O[C@H]1C[C@H](N)[C@@H](O)[C@H](C)O1` gave Tau fil binding inactive[11.4 µM].
For C[C@@]12CC[C@@H]3[C@H](CCC4=CC(=O)CC[C@]43C)[C@@H]1CC[C@@H]2C(=O)COS(=O)(=O)c1ccc(Br)cc1 the results were Casp1 inh inactive[11.5 µM], ALOX15 inhib inconclusive, Caspase-7 inhib inactive[11.5 µM], Tau fil binding inactive[11.4 µM] and ERK AVP inh inactive[11.5 µM].
For CCCCCCCCCCCCCCCCCC(=O)O[C@H](CC(=O)O)C[N+](C)(C)C the results were Casp1 inh inactive, ALOX15 inhib inactive, Caspase-7 inhib inactive, Tau fil binding inactive and ERK AVP inh inconclusive.
Screening Cc1ccc(C(=N)c2ccccc2Cc2cccc3ccccc23)c2ccccc12 returned Casp1 inh inactive[11.5 µM], ALOX15 inhib inactive[11.4 µM], Caspase-7 inhib inactive[11.5 µM], Tau fil binding inactive[11.4 µM] and ERK AVP inh inactive[11.5 µM].
O=C(CSc1nc2ccccc2c(=O)[nH]1)c1ccc(O)c(O)c1 was read as Casp1 inh inactive, ALOX15 inhib inconclusive, Caspase-7 inhib inactive, Tau fil binding inactive and ERK AVP inh 16µM.
Screening Nc1nc(-c2ccco2)cs1 returned Casp1 inh inactive, ALOX15 inhib inactive, Caspase-7 inhib inactive, Tau fil binding inactive and ERK AVP inh inactive.
For COC(=O)Nc1ccc2[nH]cc(CCNC(C)=O)c2c1 the results were Casp1 inh inactive, ALOX15 inhib inactive, Caspase-7 inhib inactive, Tau fil binding inactive and ERK AVP inh inactive.
For O=C(C[n+]1ccc2ccccc2c1)c1ccc2ccc3ccccc3c2c1 the results were Casp1 inh inactive[11.5 µM], ALOX15 inhib inactive[11.4 µM], Caspase-7 inhib inactive[11.5 µM], Tau fil binding 2µM and ERK AVP inh inactive[11.5 µM].
Screening C=CCNC(=O)C(C#N)c1nc2ccccc2nc1N1CCN(Cc2ccccc2)CC1 (configuration not stated) returned Casp1 inh inactive, ALOX15 inhib inactive, Caspase-7 inhib inactive, Tau fil binding inactive and ERK AVP inh inactive.
Screening C#CCCCO/N=C1/C[C@@H](O)[C@@H](O)[C@@H]2[C@@H]3C(=O)N(C(C)(C)C)C(=O)[C@H]3CC[C@H]12 returned Casp1 inh inactive[11.5 µM], ALOX15 inhib inactive[11.4 µM], Caspase-7 inhib inactive[11.5 µM] and ERK AVP inh inactive[11.5 µM].
Screening COc1cccc(-c2nc(NCc3cccs3)c3ccccc3n2)c1 returned Casp1 inh inactive, ALOX15 inhib inactive, Caspase-7 inhib inactive, Tau fil binding inactive and ERK AVP inh 31.6µM.
For COC(=O)C(C#N)c1nc2ccccc2nc1N1CCN(Cc2ccc3c(c2)OCO3)CC1 (configuration not stated) the results were Casp1 inh inactive, ALOX15 inhib inactive, Caspase-7 inhib inactive, Tau fil binding 13µM and ERK AVP inh inactive.
Screening CN(C)c1ccc(NC(=O)Cn2cc3c(n2)CCCC3)cc1 returned Casp1 inh inactive, ALOX15 inhib inactive, Caspase-7 inhib inactive, Tau fil binding 12.6µM and ERK AVP inh inconclusive.
Screening COc1ccc(Oc2ncc3nc(CCc4ccccc4)c(=O)n(C[C@H]4CCCO4)c3n2)cc1 returned Casp1 inh inactive, ALOX15 inhib inactive, Caspase-7 inhib inactive, Tau fil binding inactive and ERK AVP inh inactive.
O=S(=O)(c1cccc(C(F)(F)F)c1)N1c2ccccc2-n2cccc2[C@H]1c1cccnc1 was read as Casp1 inh inactive[11.5 µM], ALOX15 inhib inactive[11.4 µM], Caspase-7 inhib inactive[11.5 µM], Tau fil binding inactive[11.4 µM] and ERK AVP inh inconclusive.
`N#CCCn1c(=O)c(-c2ccc(F)cc2)nc2cnc(Oc3ccccc3)nc21` gave ALOX15 inhib inactive, Caspase-7 inhib inconclusive, Tau fil binding inactive and ERK AVP inh inactive.
COc1ncc2ncc(=O)n(C3CC3)c2n1 was read as Casp1 inh inactive, ALOX15 inhib inactive, Caspase-7 inhib inactive, Tau fil binding inactive and ERK AVP inh inactive.
O=C(Nc1ccc2oc(-c3ccccc3)nc2c1)c1cccnc1 was read as Casp1 inh inactive, ALOX15 inhib inactive, Caspase-7 inhib inactive, Tau fil binding inactive and ERK AVP inh inactive.
For C=Cc1c(C)c2cc3nc(cc4[nH]c(cc5nc(cc1[nH]2)C(C)=C5CCC(=O)O)c(CCC(=O)OC)c4C)[C@@]1(C)C3=CC=C(C(=O)OC)[C@H]1C(=O)OC (tested in a mixture with another compound) the results were Casp1 inh inactive, ALOX15 inhib inactive, Caspase-7 inhib inactive, Tau fil binding 1.6µM and ERK AVP inh inactive.
For COc1ccc(CNC(=O)CS(=O)Cc2nc(-c3ccccc3C)oc2C)cc1 (configuration not stated) the results were Casp1 inh inactive, ALOX15 inhib inactive, Caspase-7 inhib inactive, Tau fil binding inactive and ERK AVP inh 20µM.
COc1ccc(N2CCN(C(c3cccs3)C(C)NS(=O)(=O)c3ccccc3)CC2)cc1 (configuration not stated) was read as Casp1 inh inactive, ALOX15 inhib inactive, Caspase-7 inhib inactive, Tau fil binding 16µM and ERK AVP inh inactive.
For Cc1nc2nc(-c3ccccc3)cn2nc1C the results were ALOX15 inhib inactive, Caspase-7 inhib inconclusive, Tau fil binding inactive and ERK AVP inh inactive.
Screening CN1[C@H]2CC(OC(=O)[C@H](CO)c3ccccc3)C[C@H]1[C@H]1O[C@H]12 (some centres not stated) returned Casp1 inh inactive, ALOX15 inhib inactive, Caspase-7 inhib inactive, Tau fil binding inactive and ERK AVP inh inactive.
